Experimental data as given in PubChem BioAssay.
Activity calls are given as the source filed them.

What was measured:
[1] = small molecules captured by biotinylated probe aFSTL3 – biochemical, small-molecule microarray, fluorescence 635/667, stem cell growth factor project, primary screen (AID 1064); details: higher = more signal;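 note: measures binding of the biotinylated anti-FSTL3 antibody to printed compounds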
[2] = binders from COS7 lysate, DM2A8 probe, primary screen, torsin A project, cell lysate, small-molecule microarray, fluorescence 635/667 (AID 1065); details: higher = more signal, COS7 lysate expressing mutant human TOR1A
[3] = small molecules captured by biotinylated probe aFGF2 – biochemical, small-molecule microarray, fluorescence 635/667, stem cell growth factor project, primary screen (AID 1067); details: higher = more signal;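 note: measures binding of biotinylated aFGF2 protein to printed compounds on slides; z-score merges feature fluorescence and signal-to-noise across triplicate slides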
[4] = small molecules captured by biotinylated probe aFGF10 – biochemical, small-molecule microarray, fluorescence 635/667, stem cell growth factor project, primary screen (AID 1071); details: higher = more signal;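 note: score merges 667 nm spot intensity and signal to noise from triplicate slides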
[5] = biological target: Neurogenic locus notch homolog protein 2 (Homo sapiens) (UniProt Q04721); test: small molecules binding Notch2 protein – biochemical, small-molecule microarray, 635 nm fluorescence, stem cell growth factors, primary screen (AID 1073); details: higher = more signal
[6] = biological target: Pro-neuregulin-1, membrane-bound isoform (Homo sapiens) (UniProt Q02297); test: small molecules binding neuregulin-1 protein – biochemical, small-molecule microarray, fluorescence 635/667, psychiatric disease protein project, primary screen (AID 1075); details: NRG1 binding, 635 nm fluorescence, higher = more signal;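 note: score combines 667 nm spot fluorescence with signal to noise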
[7] = tested on: Neuregulin-1 EGF-like domain; test: small molecules binding NRG1 EGF domain – biochemical, small-molecule microarray, 635 nm fluorescence, primary screen (AID 1081); details: higher = more signal;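 note: binding of the protein to compounds printed on small-molecule microarray slides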
[8] = FRG1 expression reporter modulators in myotubes – cell-based, C2C12 myotubes, firefly/Renilla luciferase, luminescence, FRG1 inhibition for FSHD, primary screen (AID 1084); details: FRG1 promoter luciferase, higher = more signal, called active from +8 up or from −8 down
[9] = small molecules captured by biotinylated probe aFST – biochemical, small-molecule microarray, fluorescence 635/667, stem cell growth factor project, primary screen (AID 1086); details: higher = more signal;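 note: score merges 667 nm fluorescence with signal-to-noise of each printed compound spot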
[10] = binders of probe aHhip on microarray, primary screen, stem cell growth factor project, biochemical, small-molecule microarray, fluorescence 635/667 (AID 1087); details: higher = more signal;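 note: score merges spot fluorescence at 667nm with spot signal to noise ratio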
[11] = tested on: PRMT1 (protein arginine N-methyltransferase 1); test: small molecules binding arginine methyltransferase PRMT1 – biochemical, small-molecule microarray, 635 nm fluorescence, primary screen (AID 1088); details: higher = more signal;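 note: binding of Prmt1 protein to compounds spotted on small-molecule microarray slides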
[12] = growth effects on S. cerevisiae YJM789 – YJM789 clinical isolate, OD600, 24 h, basal, primary screen (AID 1089); details: higher = more signal, called active from +8 up or from −8 down;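 note: growth of clinical yeast isolate S. cerevisiae YJM 789 seeded 1000 cells per well; test concentration not given here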
[13] = S. pombe growth modifiers, basal conditions – strain 972, OD600, 24 h, no modulator, primary screen (AID 1090);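 note: basal condition with compound alone and no growth modifier present; test concentration not given here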; details: S. pombe 972 growth, higher = more signal, called active from +8 up or from −8 down
[14] = budding yeast growth modifiers under rapamycin – strain BY4716, OD600, 96 h, primary screen (AID 1091); note: test concentration not given here; details: S. cerevisiae BY4716 + rapamycin, higher = more signal, called active from +8 up or from −8 down
[15] = biological target: Torsin-1A-interacting protein 2 (Homo sapiens) (UniProt Q8NFQ8); test: small molecules binding lysate-expressed LULL1 – cell lysate, human LULL1 lysate, 635/667 nm fluorescence, primary screen (AID 1092); details: small-molecule microarray, hLULL1 lysate binding, 635 nm fluorescence; higher = more signal;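 note: probe is lysate of COS7 cells overexpressing human LULL1; score merges per-feature 667 nm fluorescence with signal-to-noise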
[16] = optical density change of DRC41 E. coli – strain DRC41, OD650, 24 h, E. coli filamentation project, primary screen (AID 1093);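 note: MC1000 strain lacking acrAB efflux and sulA so SOS filamentation is blocked; test concentration not given here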; details: E. coli DRC41 growth, higher = more signal, called active from +8 up or from −8 down
[17] = probe aLefty2 binding to arrayed compounds – biochemical, biotinylated probe, 635/667 nm fluorescence, primary screen (AID 1094); details: small-molecule microarray, higher = more signal;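 note: score merges spot fluorescence near 667 nm with spot signal-to-noise ratio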
[18] = tested on: Noggin (protein binding on small-molecule microarray); test: small molecules binding Noggin protein – biochemical, 635/667 nm fluorescence, primary screen (AID 1095); details: 635 nm fluorescence, higher = more signal;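 note: score merges 667 nm feature fluorescence with signal to noise over triplicate slides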
[19] = biological target: Neurogenic locus notch homolog protein 3 (Homo sapiens) (UniProt Q9UM47); test: small molecules binding NOTCH3 protein – biochemical, 635/667 nm fluorescence, primary screen (AID 1096); details: small-molecule microarray, 635 nm fluorescence, higher = more signal
[20] = probe aEGFR binding to arrayed compounds – biochemical, biotinylated probe, 635/667 nm fluorescence, primary screen (AID 1097); details: small-molecule microarray, higher = more signal;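 note: probe is a biotinylated anti-EGFR antibody binding compounds printed on slides; score combines fluorescence near 667 nm and signal to noise of each spot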

Chain of Neurogenic locus notch homolog protein 3 (Homo sapiens) (Q9UM47 whole entry, looked up): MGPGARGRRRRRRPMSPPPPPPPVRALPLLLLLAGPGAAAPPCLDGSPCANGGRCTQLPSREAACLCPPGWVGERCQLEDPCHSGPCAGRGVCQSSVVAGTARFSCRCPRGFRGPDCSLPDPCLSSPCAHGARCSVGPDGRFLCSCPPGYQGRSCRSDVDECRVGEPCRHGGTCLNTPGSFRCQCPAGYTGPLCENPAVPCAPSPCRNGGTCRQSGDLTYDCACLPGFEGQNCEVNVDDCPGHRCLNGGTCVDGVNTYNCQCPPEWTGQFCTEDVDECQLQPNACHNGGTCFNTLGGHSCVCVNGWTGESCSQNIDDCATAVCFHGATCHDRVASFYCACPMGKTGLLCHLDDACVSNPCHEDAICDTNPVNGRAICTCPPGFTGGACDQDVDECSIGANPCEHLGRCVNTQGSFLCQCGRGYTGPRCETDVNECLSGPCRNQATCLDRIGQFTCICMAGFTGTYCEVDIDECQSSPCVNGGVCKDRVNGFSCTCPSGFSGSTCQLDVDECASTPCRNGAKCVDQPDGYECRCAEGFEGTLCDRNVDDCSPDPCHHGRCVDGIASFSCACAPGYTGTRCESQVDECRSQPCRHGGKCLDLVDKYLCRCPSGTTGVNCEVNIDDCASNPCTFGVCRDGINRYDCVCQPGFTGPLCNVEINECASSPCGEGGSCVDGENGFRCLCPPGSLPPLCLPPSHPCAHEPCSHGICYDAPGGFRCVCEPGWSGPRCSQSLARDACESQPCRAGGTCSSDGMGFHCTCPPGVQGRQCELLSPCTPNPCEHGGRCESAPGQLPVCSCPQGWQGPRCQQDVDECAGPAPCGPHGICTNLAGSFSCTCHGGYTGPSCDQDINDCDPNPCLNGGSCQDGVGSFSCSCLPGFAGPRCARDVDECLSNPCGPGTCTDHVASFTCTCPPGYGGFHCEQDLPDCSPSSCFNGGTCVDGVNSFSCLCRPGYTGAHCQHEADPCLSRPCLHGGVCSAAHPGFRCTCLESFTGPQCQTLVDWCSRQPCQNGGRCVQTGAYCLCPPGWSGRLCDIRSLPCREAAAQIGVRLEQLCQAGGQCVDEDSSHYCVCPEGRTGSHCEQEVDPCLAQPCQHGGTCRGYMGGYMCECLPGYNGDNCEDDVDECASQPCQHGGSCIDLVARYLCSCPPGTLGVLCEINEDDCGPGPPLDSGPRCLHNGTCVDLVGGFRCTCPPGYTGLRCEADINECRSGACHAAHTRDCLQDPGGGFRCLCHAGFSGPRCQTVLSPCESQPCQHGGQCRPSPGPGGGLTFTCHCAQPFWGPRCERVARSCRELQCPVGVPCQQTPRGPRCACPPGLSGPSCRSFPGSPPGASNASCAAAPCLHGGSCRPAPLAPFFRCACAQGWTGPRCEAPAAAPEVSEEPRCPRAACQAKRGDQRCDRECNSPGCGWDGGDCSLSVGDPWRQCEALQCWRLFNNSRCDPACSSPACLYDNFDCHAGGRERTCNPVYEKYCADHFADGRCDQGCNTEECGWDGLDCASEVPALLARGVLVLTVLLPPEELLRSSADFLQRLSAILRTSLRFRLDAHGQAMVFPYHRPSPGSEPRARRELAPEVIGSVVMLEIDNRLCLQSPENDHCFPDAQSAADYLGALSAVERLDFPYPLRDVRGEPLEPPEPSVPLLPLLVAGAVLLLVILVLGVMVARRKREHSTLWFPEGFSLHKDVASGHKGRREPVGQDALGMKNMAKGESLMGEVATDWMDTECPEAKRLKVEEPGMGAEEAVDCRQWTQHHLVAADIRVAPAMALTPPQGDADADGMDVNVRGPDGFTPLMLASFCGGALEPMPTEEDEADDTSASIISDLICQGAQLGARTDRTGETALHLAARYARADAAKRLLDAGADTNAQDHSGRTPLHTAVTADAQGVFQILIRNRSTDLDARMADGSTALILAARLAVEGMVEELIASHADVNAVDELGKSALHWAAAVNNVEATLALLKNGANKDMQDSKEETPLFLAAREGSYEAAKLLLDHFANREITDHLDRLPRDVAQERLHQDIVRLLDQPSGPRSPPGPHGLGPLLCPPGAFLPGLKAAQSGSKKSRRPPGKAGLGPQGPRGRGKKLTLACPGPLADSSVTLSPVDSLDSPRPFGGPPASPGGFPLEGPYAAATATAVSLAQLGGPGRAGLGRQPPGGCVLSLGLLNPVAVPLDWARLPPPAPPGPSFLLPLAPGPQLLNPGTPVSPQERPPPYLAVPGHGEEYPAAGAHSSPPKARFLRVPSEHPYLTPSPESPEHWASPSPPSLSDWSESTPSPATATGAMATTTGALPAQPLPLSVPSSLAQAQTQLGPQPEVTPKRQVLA
Chain of Neurogenic locus notch homolog protein 2 (Homo sapiens) (Q04721 whole entry, looked up, canonical isoform): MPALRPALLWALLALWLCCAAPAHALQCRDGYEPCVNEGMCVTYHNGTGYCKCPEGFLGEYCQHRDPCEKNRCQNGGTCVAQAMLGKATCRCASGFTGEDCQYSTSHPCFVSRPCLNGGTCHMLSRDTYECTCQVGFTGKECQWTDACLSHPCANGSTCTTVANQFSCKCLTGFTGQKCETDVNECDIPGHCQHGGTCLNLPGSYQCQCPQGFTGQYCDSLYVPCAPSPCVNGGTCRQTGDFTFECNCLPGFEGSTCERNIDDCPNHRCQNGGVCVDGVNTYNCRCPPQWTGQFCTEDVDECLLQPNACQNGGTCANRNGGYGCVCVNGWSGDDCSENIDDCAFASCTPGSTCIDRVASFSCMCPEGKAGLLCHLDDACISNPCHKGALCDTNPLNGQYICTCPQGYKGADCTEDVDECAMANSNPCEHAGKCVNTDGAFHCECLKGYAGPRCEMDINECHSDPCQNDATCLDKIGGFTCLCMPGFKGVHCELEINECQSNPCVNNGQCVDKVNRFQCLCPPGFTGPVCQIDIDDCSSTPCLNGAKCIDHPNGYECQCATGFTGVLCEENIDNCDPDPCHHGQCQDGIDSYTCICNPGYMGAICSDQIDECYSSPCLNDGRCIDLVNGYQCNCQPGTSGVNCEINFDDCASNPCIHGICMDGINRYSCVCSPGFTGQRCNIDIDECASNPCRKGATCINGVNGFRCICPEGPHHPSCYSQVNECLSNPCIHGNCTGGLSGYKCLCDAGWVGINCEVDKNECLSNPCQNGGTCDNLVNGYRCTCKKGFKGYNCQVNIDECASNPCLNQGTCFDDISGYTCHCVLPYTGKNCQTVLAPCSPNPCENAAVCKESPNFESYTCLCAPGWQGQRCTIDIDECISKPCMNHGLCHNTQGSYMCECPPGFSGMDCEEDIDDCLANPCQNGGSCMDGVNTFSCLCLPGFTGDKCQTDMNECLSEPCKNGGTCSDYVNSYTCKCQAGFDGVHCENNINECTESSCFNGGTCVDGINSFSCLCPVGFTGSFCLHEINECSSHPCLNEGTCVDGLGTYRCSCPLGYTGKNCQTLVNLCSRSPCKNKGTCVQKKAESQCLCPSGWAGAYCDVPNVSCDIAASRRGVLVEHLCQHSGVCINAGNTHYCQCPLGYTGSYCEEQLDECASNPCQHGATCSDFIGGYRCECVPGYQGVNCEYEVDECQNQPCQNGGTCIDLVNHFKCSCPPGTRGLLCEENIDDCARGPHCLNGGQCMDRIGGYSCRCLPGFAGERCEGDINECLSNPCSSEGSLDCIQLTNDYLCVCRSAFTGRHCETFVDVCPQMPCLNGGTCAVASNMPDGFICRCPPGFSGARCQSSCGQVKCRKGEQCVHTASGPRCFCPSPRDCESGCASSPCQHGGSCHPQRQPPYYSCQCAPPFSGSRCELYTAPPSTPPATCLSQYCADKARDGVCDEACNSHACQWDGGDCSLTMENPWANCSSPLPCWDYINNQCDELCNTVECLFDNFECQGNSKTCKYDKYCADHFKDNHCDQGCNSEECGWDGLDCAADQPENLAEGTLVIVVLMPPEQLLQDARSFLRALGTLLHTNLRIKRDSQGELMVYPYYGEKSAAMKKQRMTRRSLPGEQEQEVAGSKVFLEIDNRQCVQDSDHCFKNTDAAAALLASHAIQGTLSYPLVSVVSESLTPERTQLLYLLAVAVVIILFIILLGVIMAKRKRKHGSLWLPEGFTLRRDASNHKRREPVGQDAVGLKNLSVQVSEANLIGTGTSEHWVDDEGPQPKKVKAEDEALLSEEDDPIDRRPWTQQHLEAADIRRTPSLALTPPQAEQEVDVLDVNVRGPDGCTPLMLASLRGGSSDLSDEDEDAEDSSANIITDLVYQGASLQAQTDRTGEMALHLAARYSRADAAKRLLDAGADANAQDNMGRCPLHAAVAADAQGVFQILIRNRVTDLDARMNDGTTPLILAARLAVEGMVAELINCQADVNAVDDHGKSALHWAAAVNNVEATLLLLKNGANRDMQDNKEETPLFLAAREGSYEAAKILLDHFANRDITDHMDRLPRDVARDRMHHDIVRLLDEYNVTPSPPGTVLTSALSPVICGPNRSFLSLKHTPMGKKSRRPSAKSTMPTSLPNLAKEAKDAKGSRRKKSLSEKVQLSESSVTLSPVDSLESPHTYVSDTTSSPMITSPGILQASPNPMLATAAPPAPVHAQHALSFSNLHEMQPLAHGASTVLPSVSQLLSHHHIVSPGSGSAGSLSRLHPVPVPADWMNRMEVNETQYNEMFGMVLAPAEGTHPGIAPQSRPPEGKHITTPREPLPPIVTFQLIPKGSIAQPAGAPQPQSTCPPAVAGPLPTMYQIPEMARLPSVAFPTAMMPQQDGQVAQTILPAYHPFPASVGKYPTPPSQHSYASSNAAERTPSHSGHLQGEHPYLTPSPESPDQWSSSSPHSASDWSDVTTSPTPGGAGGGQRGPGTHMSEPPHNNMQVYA

| SMILES | composite z-score [1] | composite z-score [2] | composite z-score [3] | composite z-score [4] | composite z-score [5] | composite z-score [6] | composite z-score [7] | z-score [8] | composite z-score [9] | composite z-score [10] | composite z-score [11] | z-score [12] | z-score [13] | z-score [14] | composite z-score [15] | z-score [16] | composite z-score [17] | composite z-score [18] | composite z-score [19] | composite z-score [20] |
| --- | --- | --- | --- | --- | --- | --- | --- | --- | --- | --- | --- | --- | --- | --- | --- | --- | --- | --- | --- | --- |
| CCOC(=O)C1=CC[C@@H](c2ccccc2)N(S(=O)(=O)c2ccc(C)cc2)[C@H]1c1ccc(C#N)cc1 | -0.0221 | 0.381 | 0.054 | 0.359 | 1.43 | 1 | 1.01 | -1.59 (inactive) | 0.832 | -0.161 | 0.852 | -0.624 (inactive) | 0.553 (inactive) | 1.18 (inactive) | 2.73 | -0.883 (inactive) | 0.0163 | -0.232 | 1.11 | 0.136 |
| CC(=O)n1cc(C(O)C2C=CC3C(=O)N(c4ccccc4)C(=O)C3N2Nc2ccc(C#N)cc2)c2ccccc21 (stereo not given) | -0.0594 | -0.234 | 0.106 | 0.794 | 1.5 | 1.8 | 1.29 | 0.471 (inactive) | 0.296 | 0.0373 | 1.33 | -0.589 (inactive) | 1.09 (inactive) | 1.85 (inactive) | 3.4 | -0.795 (inactive) | 0.401 | -0.244 | 0.48 | -0.0804 |
| COC(=O)C(CC#Cc1ccc2c(c1)[C@]1(C(=O)N2)[C@H](C(=O)N2CCCCCCC2)[C@H]2C(=O)O[C@H](c3ccccc3)[C@H](c3ccccc3)N2[C@@H]1c1ccccc1OCCO)C(=O)OC | 3.68 | 2.84 | 1.03 | 1.26 | 1.75 | 2.65 | 1.38 | 0.695 (inactive) | 3.61 | 3.1 | 1.54 | 0.293 (inactive) | -0.97 (inactive) | 0.172 (inactive) | 5.3 | -0.823 (inactive) | 1.89 | 2.44 | 1.02 | 1.46 |
| CC1CC/C=C\[C@H]2OC34C=CCN(c5ccc6ccccc6c5)C(=O)[C@H]3N(CCCCCO)C(=O)[C@@H]4C2C(=O)O1 (stereo not given in full) | -0.46 | -0.0205 | -0.159 | -1.01 | -1.04 | -0.712 | -0.734 | 0.772 (inactive) | -0.818 | -0.306 | -0.712 | 0.231 (inactive) | 0.0271 (inactive) | -0.32 (inactive) | -1.87 | -0.603 (inactive) | 0.182 | -1.21 | -0.7 | -0.233 |
| Cc1c(NC(=O)/C(C#N)=C/C=C/c2ccccc2)c(=O)n(-c2ccccc2)n1C | -0.438 | -0.0022 | -0.0035 | 0.286 | 0.654 | 0.757 | 0.825 | 4.07 (inactive) | 0.003 | 0.237 | 0.311 | 0.243 (inactive) | -0.678 (inactive) | 0.561 (inactive) | 0.396 | 1.94 (inactive) | -0.31 | 0.244 | 0.478 | -0.0293 |
| C=C[C@H](C)[C@H](O)c1ccc(OCCO)cc1 | 0.254 | -0.716 | -0.243 | -1.14 | -2.21 | -0.758 | -0.694 | 5.78 (inactive) | -0.91 | -0.204 | -0.647 | 0.132 (inactive) | -0.404 (inactive) | -0.539 (inactive) | -1.2 | 0.943 (inactive) | 0.19 | -1.19 | -1.11 | -0.397 |
